Screening data as filed in PubChem.
Sampled rows, rich in hits. Any-hit rate of the full collection: about 20%.
Cycloheximide cs – counter-screen for Shiga toxin inhibitors: cycloheximide protein synthesis inhibition; cell reporter, cycloheximide protein synthesis inhibition counterscreen; max response, %; hit rate 12% among 300,000; AID 2314; in the data active = max response mostly above about 13%, no sharp cut-off; inactive = mostly below about 14%; note: read at 38.3 µM for the half of the compounds with a filed dose; 0% is about no effect
Shiga toxin inh – inhibitors of Shiga toxin in Vero cells | Vero cells, Shiga toxin protein synthesis inhibition reporter | inhibition, % at 38.7 µM | hit rate 9.2% among 290,000; in the data active = inhibition mostly above about 28%, no sharp cut-off; inactive = mostly below about 43%; note: 0% is about no effect
Pf growth 96h – inhibits malaria parasite growth, 96 h; P. falciparum luciferase reporter growth, 96 h; Potency, µM (top dose mostly 28.7 µM), for inactives: at the top dose activity change, negative = inhibition, actives largely listed as inhibitors; hit rate 6.9% among 320,000; AID 504834; note: potency is the fitted concentration of half-maximal effect; % is set by controls: 0 for no effect and ±100 for the full control effect
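Erythrocytes infected with luciferase-expressing P. falciparum were dispensed at 2% hematocrit and 0.05% parasitemia (final), then incubated with compounds 96 hours at 37 C in 5% CO2. Luminescence after detection reagent addition reported growth.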
Pf growth 48h – inhibits P. falciparum growth in the first generation, 48 h. Potency, µM (top dose mostly 28.7 µM), for inactives: at the highest dose activity change, negative = inhibition, actives largely listed as inhibitors. hit rate 5.9% among 310,000. AID 504832. P. falciparum luciferase growth in erythrocytes, 48 h; note: potency is the fitted concentration of half-maximal effect; % is set by controls: 0 for no effect and ±100 for the full control effect
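Firefly luciferase activity from engineered P. falciparum reports growth; inhibitors lower the luminescent signal. Cultures contained 2% hematocrit erythrocytes at 0.1% final parasitemia.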
HCMV inh – blocks human cytomegalovirus replication. activity change, negative = inhibition, % at 57.5 µM. hit rate 4.5% among 410,000. HFF cells, HCMV-luciferase reporter, 72 h; active compounds read low; in the data active = activity change below about -60%; inconclusive = no clear call, values can overlap the other calls; inactive = above about -39%; note: % is set by controls: 0 for no effect and ±100 for the full control effect
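Screen run at 2 compound doses on HFFs infected with reporter HCMV, MOI 1 PFU/cell. Luciferase activity from cell lysates at 72 h post infection gave inhibition relative to buffer-only and Salinomycin wells.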
Numbers without * were called inactive; i = inactive; ? = inconclusive; nt = no result given; [ ] = dose if it differs, or a comment. Unless noted, calls come from the whole dose curve; as a rule, active = well fitted inhibition curve with a large enough effect; inconclusive = small, poorly fitted or top-dose-only effect, or another doubt; inactive = no such curve, though single readings can be large or run the other way.

SMILES	Cycloheximide cs	Shiga toxin inh	Pf growth 96h	Pf growth 48h	HCMV inh
Cc1ccc(CNC(=O)c2ccc[nH]2)cc1	-3.6	20.2	24.1%	9.4%	18.1
O=S(=O)(Nc1nc(-c2ccco2)c(-c2ccco2)s1)c1ccc(F)cc1F	nt	nt	nt	nt	27.2
CSc1nnc(N2C(=O)C(O)=C(C(=O)c3ccco3)C2c2cccc(Cl)c2)s1 (stereo not drawn)	34.3*	22.1	5.7%	1.3%	0.0
C[C@@H]1CN([C@@H](C)CO)C(=O)CCCn2nncc2CO[C@H]1CN(C)C(=O)C1CCCCC1	nt	nt	nt	nt	-10.1
Cc1ccc(-c2cnn(-c3cccc([N+](=O)[O-])c3)c2N)cc1	46.0*	102.7*	99.7%	202.1%	?
Cc1ccc(C)c(Cn2nnc3c(=O)[nH]c(C4CCCN(C(=O)CC(C)C)C4)nc32)c1 (stereo not drawn)	0.5	-13.3	nt	?	27.9
O=C(COC(=O)c1cc([N+](=O)[O-])ccc1N1CCOCC1)NC1CCCCC1	nt	nt	-7.3%	0.0%	0.6
COc1ccc(-c2csc(NC(=O)Nc3ccccc3)n2)cc1	8.3	41.2	-3.1%	nt	?
CCn1c(SCC(=O)n2c(C)c(C)c3ccccc32)nnc1-c1ccco1	-4.9	29.9	6.57µM*	4.1%	-26.2
CN(C)C(=O)c1ccc(-c2nnc(NCc3ccccc3)c3ccccc23)cc1	-8.1	-7.2	2.94µM*	13.1µM*	-39.6
O=c1cc(CSc2ccccc2)[nH]c2ccc(F)cc12	nt	nt	nt	nt	-30.0
CCOC(=O)c1[nH]c(C)c(C(=O)N2CCN(c3cccc(Cl)c3)CC2)c1C	-1.2	-9.4	0.0%	10.4µM*	5.6
CC(=O)C1=C(c2ccccc2)NC(=O)NC1c1ccccc1 (stereo not drawn)	1.2	-3.6	?	17.2%	-32.3
CCn1ncc(NC(=S)NCCc2ccc(OC)c(OC)c2)c1C(N)=O	-3.3	-6.7	1.7%	8.3%	-20.5
Cc1cc(Oc2ccccc2)nc(SCC(=O)Nc2ccc(Cl)c(Cl)c2)n1	-3.5	-4.8	13.1µM*	nt	-24.5
CCOC(=O)C1CCN(c2nc3c(S(=O)(=O)c4ccc(Br)cc4)nnn3c3ccsc23)CC1	nt	nt	nt	nt	17.4
Cc1cc(NC(=S)N(Cc2ccc(Cl)cc2)Cc2ccc(C(=O)O)cc2)ccc1Cl	8.5	-5.9	-18.6%	3.3%	-61.6*
O=C(Nc1nnc(C2CC2)s1)C1CC(=O)N(c2ccc3c(c2)OCCO3)C1 (stereo not drawn)	31.2*	30.7*	31.4%	64.4%	?
COCCn1c(C)cc(C(=O)COC(=O)c2ccccc2Br)c1C	-2.6	-12.0	51.6%	225.6%	-82.5*
O=C(Nc1ccc(Nc2ccccc2)cc1)c1cc([N+](=O)[O-])ccc1Cl	-3.1	-9.0	?	?	42.6
CC(C)(C)c1ccc(C(=O)NNC(=O)c2ccccc2Br)cc1	30.6*	31.1	36.7%	30.4%	8.6
COC(=O)c1ccc(NC(=O)c2ccc(CN3CCOCC3)cc2)cc1	1.0	-3.5	nt	?	-28.3
Cc1cc2nc(-c3ccc(OCc4ccccc4C)cc3)cc(C(F)(F)F)n2n1	nt	nt	nt	nt	4.1
Cc1cc(C)nc(SCCN(C)C)n1	0.7	8.3	52.6%	8.6%	-3.0
CCc1c(C)nc2cc(-c3ccc(OC)cc3)[nH]n2c1=O	32.4*	130.4*	9.6%	?	45.6
SMILES	Cycloheximide cs	Shiga toxin inh	Pf growth 96h	Pf growth 48h	HCMV inh
COc1ccccc1C(=O)Nc1ccc2c3c(cccc13)CC2	37.7*	87.4*	-13.3%	58.8%	-8.8
Cc1nc2ccccc2c(=O)n1NC(=O)/C=C/c1ccc(Br)cc1	-1.8	-7.9	?	40.0%	-18.3
COc1ccc2c3c(cccc13)C(=O)N(O)C2=O	-1.8	-4.5	15.1%	13.1µM*	-60.5*
CCN(CC)c1ccc(C=Nc2ccc(C)cc2)c(O)c1	1.1	5.9	11.1%	5.2%	-16.0
O=C(NC1CCCCCCC1)c1cc(F)c(F)cc1Cl	26.0*	83.1*	?	54.0%	-60.6*
CC1=CC(C)(C)N(C(=O)CSc2nnc(-c3ccc(C)cc3)o2)c2ccc(C)cc21	10.7	-9.1	9.28µM*	nt	-14.7
CCC(C)(C)NC(=O)c1ccc2c(c1)OCCO2	16.0*	44.7	44.9%	36.2%	23.5
O=C(c1cccs1)N1CCC(c2nc3c(nnn3Cc3ccccc3Cl)c(=O)[nH]2)CC1	-2.4	-7.4	0.0%	10.4µM*	69.6
Cc1cc(OC(F)F)ccc1NC(=S)NCCc1ccccc1	4.8	5.3	-13.2%	0.0%	-16.6
O=[N+]([O-])c1ccccc1/C=C/c1ccc2ccccc2n1	40.0*	48.5*	?	21.4%	209.7
CCn1cc(C(=O)N2CCN(c3ccc(C(C)=O)cc3)CC2)c2cc(OC)c(OC)cc2c1=O	1.6	-15.8	?	?	68.9
CCn1cc(C(=O)N2CCN(c3ccccc3F)CC2)c(=O)c2cc(S(=O)(=O)N(C)C)ccc21	nt	nt	nt	nt	15.3
CN(C)c1ccc(C2CC(c3ccccc3)=Nc3nc(-c4ccccc4)cn32)cc1 (stereo not drawn)	30.8*	11.7	5.22µM*	8.28µM*	nt
COc1ccc(CNC(=O)Cn2ncn3nc(-c4cccs4)cc3c2=O)cc1	nt	nt	nt	nt	-16.5
Cc1ccc(NC(=O)C2CCN(S(=O)(=O)c3c(C)n[nH]c3C)CC2)c(C)c1	8.1	-10.5	-13.4%	14.2%	-2.5
CCCN(CCC)c1nc(N)c(C#N)c(CC#N)c1C#N	3.6	2.9	13.1µM*	nt	nt
C=C[C@H]1CN2CC[C@H]1C[C@H]2[C@H](O)c1ccnc2ccccc12	nt	nt	?	0.147µM*	-33.4
O=C(CSc1nc2ccccc2o1)N/N=C/c1ccco1	21.3*	50.1*	134.3%	133.6%	5.7
COc1ccc(-c2nc(CSCC(=O)N3CCN(c4ccccc4)CC3)c(C)o2)cc1	nt	nt	nt	nt	-64.8*
COc1ccccc1NC(=O)c1ccccc1NC(=O)c1ccccc1C(=O)O	16.1*	nt	?	32.0%	4.3
O=C(c1ccc(CS(=O)c2ccccc2Cl)o1)N1CCN(c2ccccc2F)CC1 (stereo not drawn)	nt	nt	nt	nt	-66.9*
COc1ccc(O)c(/C=N/c2nc3ccccc3n2C)c1	1.1	-2.7	?	5.9%	-2.8
COc1ccc(S(=O)Cc2ccc(C(=O)N3CCN(C(=O)c4ccco4)CC3)o2)cc1 (stereo not drawn)	-3.1	7.9	?	19.8%	1.8
COc1ccc(NC(=O)CSc2cn(CC(=O)N3CCOCC3)c3ccccc23)cc1OC	nt	nt	nt	nt	15.8
CCN(C(=O)Cn1c(C(=O)OC)cc2sccc21)c1cccc(C)c1	nt	nt	nt	nt	-2.0
CC(=O)/C(N=Nc1ccc(C(=O)O)cc1)=C(\C)O	-1.9	3.5	-1.3%	8.1%	7.0
CCOC(=O)CNC(=O)CSc1ncnc2c1nnn2-c1ccc(F)cc1	-2.4	6.6	?	-8.4%	-67.5*
CC(C)C[C@H](NC(=O)c1nc[nH]c1C(=O)N1CCN(C(=O)OC(C)(C)C)CC1)C(=O)OC(C)(C)C	0.7	-1.2	?	?	-96.0*
Cc1cc2c3c(c1)C1(C(=O)N3C(C)(C)CC2C)C(C#N)=C(N)Oc2cc(O)ccc21 (stereo not drawn)	2.1	-14.7	nt	11.7µM*	-39.5
COc1ccc(Cl)cc1-c1cc(C(=O)NCc2ccc(C(F)(F)F)cc2)[nH]n1	nt	nt	nt	nt	-18.5
